# Rows were chosen to be rich in hits. Some 9.3% of all compounds tested hit in one or more screens of this group.
# ELG1 DNA repair: ELG1-dependent DNA repair inhibition; HEK293T ELG1-luciferase reporter, luminescence, 16 h; DNA damage induced by 5-fluorouridine; 330,000 tested, 2.3% active; AID 504467; Potency, µM (highest dose often 46.1 µM), without a hit: at the top dose activity change, negative = inhibition, usual class: inhibitors; further: on the % scale 0 is the no-effect control and ±100 the full control effect; nearly all actives have a fitted effect of over 55% in size
#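 DMSO vehicle served as the neutral condition. Each well held 2,000 cells given 5-fluorouridine plus compound; after 16 hr at 37 °C/5% CO2, ONE-Glo was added and luciferase measured 30 min later.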
# FLuc modulator: firefly luciferase modulation, counter-screen for miR-21 project; purified FLuc, Km substrates, luminescence inhibition; Potency, µM (titrated, usually from 57.5 µM), inactives show top-dose activity change, negative = inhibition, most hits filed as inhibitors; P08659; 360,000 tested, 6.9% active;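 further: plate controls were vehicle for no effect and reference inhibitor for full effect; nearly all actives have a fitted effect of over 55% in size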
# Target sequence (P08659 whole entry, looked up): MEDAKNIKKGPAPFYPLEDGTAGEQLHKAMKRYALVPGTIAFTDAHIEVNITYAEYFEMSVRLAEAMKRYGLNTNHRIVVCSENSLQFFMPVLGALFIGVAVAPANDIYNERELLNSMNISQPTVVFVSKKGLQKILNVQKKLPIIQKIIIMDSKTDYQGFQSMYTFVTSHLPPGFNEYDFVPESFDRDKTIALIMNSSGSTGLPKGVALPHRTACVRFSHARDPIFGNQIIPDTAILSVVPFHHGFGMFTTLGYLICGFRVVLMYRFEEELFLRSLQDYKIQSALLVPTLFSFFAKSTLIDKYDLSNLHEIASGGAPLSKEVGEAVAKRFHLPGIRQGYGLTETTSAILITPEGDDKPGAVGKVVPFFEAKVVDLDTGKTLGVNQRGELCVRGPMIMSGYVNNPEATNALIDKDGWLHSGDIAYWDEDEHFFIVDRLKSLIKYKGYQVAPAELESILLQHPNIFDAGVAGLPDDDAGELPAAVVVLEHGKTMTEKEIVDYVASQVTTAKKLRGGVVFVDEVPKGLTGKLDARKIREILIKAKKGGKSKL
#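 Purified P. pyralis luciferase, 10 nM final, with Km-level 10 uM D-luciferin and 10 uM ATP in 50 mM Tris acetate pH 7.5, 10 mM Mg acetate, 0.01% Tween-20, 0.05% BSA; 6-point qHTS titration about 60 µM downward; luminescence read.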
# NPC1 promoter act: activates the NPC1 promoter; Huh7 NPC1 promoter luciferase reporter, 24 h; Potency, µM (titrated, usually from 9.22 µM), for the others: at the top dose activation, actives largely listed as activators; 320,000 tested, 2.4% active; AID 485313; further: % of control where 0% means no effect; nearly all actives have a fitted effect of over 60% in size
#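 Compounds in DMSO were transferred onto Huh7 NPC1-luciferase reporter cells pre-incubated 2 h; after 24 h at 37 °C, Amplite reagent was dispensed and luminescence recorded 10 min later.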
# SMN2 splice enh: SMN2 splice variant enhancement; 210,000 tested, 2.8% active; HEK293 SMN2-luciferase splicing reporter, luminescence, 30-36 h; Potency, µM (doses to about 46.1 µM), for the others: top-dose activity change, positive = activation, hits mostly activators; further: % of control where 0% means no effect; nearly all actives have a fitted effect of over 55% in size
#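 HEK293 cells carry an SMN2 […]–luciferase reporter in which exon 7 inclusion puts luciferase in frame. Cells were plated 10-12 h before compound addition, then incubated 30-36 h at 37C. ONE-Glo luminescence was read; sodium butyrate at 4.5 mM final served as control.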
# ELG1 genotox: inducers of genotoxicity in HEK293T ELG1-luciferase cells | Potency, µM (top dose mostly 46 µM), for inactives: at the top dose activity change, positive = activation, usual class: activators | 330,000 tested, 1.3% active | HEK293T ELG1-luciferase reporter, luminescence, 16 h; further: % of control where 0% means no effect; nearly all actives have a fitted effect of over 60% in size
#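 Screening used a luciferase reporter fused to human ELG1 in HEK293T cells. Luminescence was read on a CCD plate imager after 16 hr exposure and 30 min ONE-Glo incubation.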
# Rab9 prom act: activates the Rab9 promoter. 320,000 tested, 2.8% active. AID 485297. Huh7 Rab9 promoter-luciferase reporter, luminescence, 24 h. Potency, µM (series often up to 9.22 µM), without a hit: at the top dose activation, negative = inhibition, most hits filed as activators; further: % of control where 0% means no effect; nearly all actives have a fitted effect of over 60% in size
#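 Rab9 promoter-driven luciferase in stably transfected Huh7 cells; 1500 cells/well rested 2 h, exposed to compound in DMSO for 24 h at 37 °C, 5% CO2. Luminescence read 10 min after adding luciferase reagent at ambient temperature.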
# * hit, by the source's call; ? = inconclusive; . = no result given; [ ] = another dose, or the depositor's remark. The call rests on the fitted dose curve; in most records, active means well fitted curve in the direction sought with a large enough effect; inconclusive means small, poorly fitted or top-dose-only effect, or another doubt; inactive means no such curve, though single readings can be large; an effect the other way counts as inactive or inconclusive. Potency means the concentration at half of the fitted maximal effect.
SMILES,ELG1 DNA repair,FLuc modulator,NPC1 promoter act,SMN2 splice enh,ELG1 genotox,Rab9 prom act
CS(=O)(=O)c1ccc(C(=O)OCC(=O)Nc2cccc(S(=O)(=O)N3CCCC3)c2)cc1,7%,-20%,0%,.,1%,1%
Cc1oc2ncn(C)c(=O)c2c1C(=O)N(C)c1ccccc1F,.,1%,.,.,.,.
COc1ccc(-c2nc3ccc(N4CCN(C)CC4)cc3c(=O)[nH]2)cc1,9%,15µM*,22%,49%,?,28%
CC(=O)Nc1sc(N/N=C/c2ccc(O)cc2)nc1-c1ccc(C)cc1,?,2.4µM*,1%,.,?,10%
CCCSC1=C(C#N)C2(CCCCC2)C(C#N)=C(N)N1,-24%,21µM*,-1%,.,-1%,-7%
COc1ccc(NC(=O)CSc2oc(-c3cccs3)nc2S(=O)(=O)c2ccc(Br)cc2)c(OC)c1,.,2%,.,4%,.,.
O=C(NN=C1C2CC3CC(C2)CC1C3)c1cccs1,?,-18%,1%,2%,?,1%
COc1cc(C(=O)OCC(=O)N2CCC(C)CC2)cc2c1OCCO2,22%,6%,0%,.,2%,0%
CN(C)c1ccc(NC(=S)c2ccccn2)cc1,?,0.085µM*,?,0.5µM*,?,0.32µM*
Cc1ccc(O)c(NC(=O)c2cc(-c3ccc(F)cc3)on2)c1,?,-13%,?,?,8%,27%
CC(C)(C)c1ccccc1NC(=S)NC1CCCCC1,-17%,-2%,-7%,-7%,-9%,1%
COc1ccc(Cn2c(C3CCCCC3)nc3c(c(=O)c4ccccc4n3C)c2=O)cc1,?,-3%,-2%,.,-9%,-2%
COc1ccc(-c2cc(C(=O)N3CCCCCC3)c3cc(C)ccc3n2)cc1,8%,12µM*,-6%,.,-3%,5%
CN(C)c1ccc(/C=N\NC(=O)c2ccc(Cn3cc(Cl)cn3)cc2)cc1,?,12µM*,0%,-13%,-3%,2%
CCCCN1C(=O)/C(=C2\SC(N3CCOCC3)=NC2=O)c2ccccc21,?,?,2µM*,.,-2%,2µM*
O=C(/C=C/c1cc2ccccc2o1)c1ccccc1O,?,2.4µM*,?,.,?,?
O=C(Nc1cccc(S(=O)(=O)NC2=NCCC2)c1)c1cc(=O)[nH]c2ccccc12,-16%,-1%,0%,.,-2%,0%
Cn1ccsc1=NC(=O)c1ccc(OC(F)(F)F)cc1,?,9.5µM*,?,.,?,4.5µM*
O=C(NCc1ccco1)c1ccc2c(c1)N(Cc1ccc(Cl)cc1)C(=O)c1ccccc1S2(=O)=O,.,-2%,.,2%,.,.
CCOC(=O)c1ccc(OS(=O)(=O)c2ccccc2)c(OC)c1,?,7.6µM*,2.8µM*,11µM*,?,2.8µM*
Cc1ccc(NC(=S)c2nc3ccccc3[nH]2)cc1,?,0.67µM*,4µM*,28µM*,?,0.63µM*
COC(=O)c1ccccc1N(C)S(=O)(=O)c1cc2c3c(c1)CCC(=O)N3CCC2,-6%,-2%,1%,.,-6%,-5%
CCOC(=O)c1ccc(N2CCN(c3cccc(Cl)c3)CC2)c(NC(=O)Nc2ccc(Cl)cc2)c1,.,1%,.,.,.,.
CC(C)N1CC(C(=O)Nc2ccc(Cl)c([N+](=O)[O-])c2)CC1=O (stereo unspecified),?,1%,-3%,.,-14%,-1%
COc1ccccc1N1CCN(C(=O)c2oc3ccccc3c2C)CC1,3%,-1%,-25%,24%,-2%,-11%
SMILES,ELG1 DNA repair,FLuc modulator,NPC1 promoter act,SMN2 splice enh,ELG1 genotox,Rab9 prom act
Cc1cc(C(=O)CSc2n[nH]c(N)n2)c(C)n1C1CC1,28%,-19%,12%,13%,4%,27%
O=C(COc1ccc(Br)cc1)N1CCc2ccccc21,?,9.5µM*,?,.,?,2.8µM*
c1ccc2[nH]c(CCCc3nc4ccccc4[nH]3)nc2c1,3%,-1%,7%,.,1%,-2%
CC(C)C[C@@H](CN1C(=O)C(=O)NC[C@@H]1CC(C)C)NC(=O)Cc1ccccc1,?,.,.,.,1%,.
Cc1ccc(CNS(=O)(=O)c2cc3c4c(c2)C(C)C(=O)N4CCC3)cc1 (stereo unspecified),-5%,2%,-5%,.,-4%,-11%
COc1ccc(C(=O)/C=C/Nc2cccc(O)c2)cc1,?,0.38µM*,2%,?,1.5µM*,?
COc1nc(-c2ccc(C)cc2)ccc1-c1noc(-c2ccc(C(C)(C)C)cc2)n1,.,0%,.,12%,.,.
CN(C(=O)c1cccc(NC(=O)Cc2cccc([N+](=O)[O-])c2)c1)C1CCCC1,?,.,.,.,-6%,.
O=C(Nc1ccccn1)c1csc2c1CCCC2,?,6.7µM*,?,13µM*,7.3µM*,1.8µM*
CC(Oc1ccccc1)C(=O)Nc1ccc(NC(=O)c2ccccc2)cc1 (stereo unspecified),10%,0%,0%,.,?,2%
CN(C)c1ccc(/C=N/NC(=O)c2cccc(C(=O)N/N=C/c3ccc(N(C)C)cc3)n2)cc1,16%,?,2%,2%,5%,-5%
c1ccc2oc(-c3ccc4nc[nH]c4c3)nc2c1,?,3.4µM*,2.5µM*,13µM*,21µM*,1.6µM*
O=C(/C=C/c1ccc(O)c(O)c1)OCCc1ccccc1,.,.,-8%[46.1 µM],16µM*,.,-25%[46.1 µM]
CCOc1ccc(NC(=O)CN(Cc2ccccc2)S(=O)(=O)c2ccc3nc(C)sc3c2)cc1,.,-11%,.,.,.,.
CCCN1CCC(=O)N([C@H](CSc2ccc(C)cc2)Cc2ccccc2)CC1,-1%,-1%,-5%,.,-3%,-2%
Cc1ccccc1NC(=O)Nc1ccc2c(c1)CCC2,?,2.4µM*,2.8µM*,.,?,2.5µM*
Cc1cc(SCC(=O)c2ccccc2)n2ncc(-c3ccccc3)c2n1,?,9.5µM*,5µM*,.,9%,3.5µM*
COc1ccccc1NC(=S)NC(=O)CC(C)C,8%,15µM*,7%,-6%,1%,-1%
O=C(Cn1nnc2ccccc21)OCc1ccccc1,15%,21µM*,-6%,.,1%,0%

# Assay outcomes: PubChem BioAssay, National Center for Advancing Translational Sciences (NCATS)
